Bioassay records deposited in PubChem BioAssay by NMMLSC.
Most compounds without a hit are left out; they make up all but 2.9% or so of the library.
MEKK2 WT-MEK5: modulators of MEK5 binding to wildtype MEKK2, primary screen, biochemical, multiplex bead flow cytometry, Alexa488-MEK5; 290,000 tested, 1.1% active; binding response (% of control), % at 10 µM; Alexa488-MEK5 binding to MEKK2 WT; actives lie on both sides; in the data active = binding response below about 67% or above about 130%
MEKK3 PB1 HTS: modulators of MEKK3-MEK5 PB1 binding, primary screen, biochemical, wildtype MEKK3, multiplex bead flow cytometry, Alexa488-MEK5; Mitogen-activated protein kinase kinase kinase 3 (Homo sapiens), Q99759; bead-based flow cytometry, Alexa488-MEK5 binding to MEKK3; actives lie on both sides; 0 = blocked by unlabeled MEK5, 100 = vehicle; binding response (% of control), % at 10 µM; 290,000 tested, 1.4% active; AID 1529, 2009;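 active = binding response more than 3 SD above or below the average of its plate-row segment, actives on both sides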;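 note: Alexa488 bead fluorescence after subtracting the streptavidin-only scavenger bead signal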
MEKK2mut PB1 HTS: MEK5 binding signal on mutant MEKK2 PB1, primary screen, biochemical, multiplex bead flow cytometry, Alexa488-MEK5; Alexa488-MEK5 binding to MEKK2 mutant; percent response, % at 10 µM; 290,000 tested, 0.35% active; in the data active = percent response above about 24%, passing the limit was not always enough
Beta2AR agonist: beta2AR agonists driving receptor internalization, primary screen, cell-based, FAP fluorogen, flow cytometry. Beta-2 adrenergic receptor (Homo sapiens), P07550. Am2.2-beta2AR cells. response, % (test concentration not listed). 340,000 tested, 0.43% active;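 active = response above a set limit, near 3 SD of response in nonfluorescent compounds, cut at about 42% in these data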
Target sequence (P07550 whole entry, looked up): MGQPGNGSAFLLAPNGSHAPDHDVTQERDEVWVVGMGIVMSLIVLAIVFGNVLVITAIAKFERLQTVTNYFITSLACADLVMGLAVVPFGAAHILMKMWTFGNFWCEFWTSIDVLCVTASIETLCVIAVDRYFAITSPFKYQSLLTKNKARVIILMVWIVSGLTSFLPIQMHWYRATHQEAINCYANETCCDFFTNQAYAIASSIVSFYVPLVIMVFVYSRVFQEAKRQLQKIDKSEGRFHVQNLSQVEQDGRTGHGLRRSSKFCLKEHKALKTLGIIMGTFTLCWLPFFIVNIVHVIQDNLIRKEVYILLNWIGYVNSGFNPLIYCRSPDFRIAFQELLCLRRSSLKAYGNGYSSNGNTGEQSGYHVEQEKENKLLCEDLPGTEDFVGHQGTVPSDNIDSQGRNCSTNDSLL
GRK2 inh: compounds blocking aptamer binding on GRK2 – biochemical, human GRK2, bead flow cytometry, HTS, primary screen. Beta-adrenergic receptor kinase 1 (Homo sapiens), P25098. FAM-aptamer displacement from GRK2. inhibition of aptamer binding, % at 10 µM. 330,000 tested, 0.59% active;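 active = inhibition of aptamer binding above 40%, roughly 3 SD of noise, on plates passing a quality check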;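 note: median bead fluorescence of bound FAM aptamer so fluorescent compounds give negative values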
Each line names hits and unclear results; the compound was inactive in the other large screens; [ ] = remark or other dose.

CSc1sc(C(=O)NN)c2c1C(O)CCC2 (configuration not stated)	none
CCCc1ccc(C2=Nn3c(nnc3C(C)C)SC2)cc1	Beta2AR agonist 66
COc1cc(C(C)=O)ccc1OCC(=O)Nc1ccc(C)c(S(=O)(=O)N2CCCCCC2)c1	none (no result: MEKK2 WT-MEK5, MEKK3 PB1 HTS, MEKK2mut PB1 HTS)
CCN(CC)c1ccc(-c2sc(Nc3ccccc3)n[n+]2-c2ccc(F)cc2)cc1	MEKK2 WT-MEK5 33, MEKK2mut PB1 HTS 76
CCOC(=O)C1=C(N)n2c(s/c(=C\c3ccco3)c2=O)=C(C(=O)OC(C)C)C1c1ccco1 (configuration not stated)	Beta2AR agonist 65
O=C(C[C@@H]1C/C=C\CC[C@H](Cc2ccc(F)cc2)C(=O)OC[C@@H](Cc2ccccc2)NC1=O)NCCO	none (no result: MEKK2 WT-MEK5, MEKK3 PB1 HTS, MEKK2mut PB1 HTS)
CC(=O)c1c(C)[nH]c(C(=O)OCC(=O)N(CC(C)C)C2CCS(=O)(=O)C2)c1C (configuration not stated)	none (no result: MEKK2 WT-MEK5, MEKK3 PB1 HTS, MEKK2mut PB1 HTS, GRK2 inh)
CC(Sc1ccccc1)C(=O)N/N=C/c1ccccc1 (configuration not stated)	none (no result: MEKK2 WT-MEK5, MEKK3 PB1 HTS, MEKK2mut PB1 HTS)
COc1cc(/C=C/C(=O)c2cccc([N+](=O)[O-])c2)cc(OC)c1OC	Beta2AR agonist 52
COc1ccccc1NS(=O)(=O)c1ccc(C)c(C(=O)NCC2(N(C)C)CCCCC2)c1	none (no result: MEKK2 WT-MEK5, MEKK3 PB1 HTS, MEKK2mut PB1 HTS)
CC(=O)Nc1ccccc1N(CC(O)Cn1c2ccccc2c2ccccc21)S(=O)(=O)c1ccc(C)cc1 (configuration not stated)	MEKK3 PB1 HTS 138
CCOC(=O)CN(c1ccccn1)S(=O)(=O)c1ccccc1	none
CCC(=O)OCCNc1cc(Sc2nc3ccccc3s2)c2nonc2c1[N+](=O)[O-]	none
CCC(=O)Nc1ccc(C(=O)N/N=C/c2c(C)[nH]c3ccccc23)cc1	MEKK2 WT-MEK5 35
COc1ccc(/C=N/NC(=O)c2[nH]c3ccc(Br)cc3c2-c2ccccc2)c(C(=O)O)c1OC	none
C/C=C/C(=O)N1CC2(CC(c3cccc(NC(=O)CC)c3)=NO2)C[C@H]1C(N)=O (some centres not stated)	none
CCC(C)NC(=O)CCC(=O)Nc1ccc2nc(N3CCOCC3)cc(C)c2c1 (configuration not stated)	none
COc1ccc(N2CCN(C(c3cccs3)C(C)NC(=O)C(=O)N3CCCCC3)CC2)cc1 (configuration not stated)	Beta2AR agonist 70
O=C1[C@@H](Oc2ccccc2)[C@@H](c2ccccc2)N1c1ccccc1	GRK2 inh 41 (no result: MEKK2 WT-MEK5, MEKK3 PB1 HTS, MEKK2mut PB1 HTS)
CCOc1ccc2nc(NC(=O)COC)sc2c1	none
O=C(Nc1ccc(Oc2c(F)c(F)c(F)c(F)c2F)cc1)OC1CCN2Cc3ccccc3N=C12 (configuration not stated)	Beta2AR agonist 101.7
O=C(NCc1ccccn1)c1cccc(S(=O)(=O)NCc2ccccc2)c1	none (no result: MEKK2 WT-MEK5, MEKK3 PB1 HTS, MEKK2mut PB1 HTS)
CCOC(=O)c1c(Nc2ccccc2)sc(/C=C2\C=Nc3ccccc32)c1O	none
CC(C(=O)Nc1ccc2c(c1)OCO2)n1cnc2c1c(=O)n(C)c(=O)n2C (configuration not stated)	none (no result: MEKK2 WT-MEK5, MEKK3 PB1 HTS, MEKK2mut PB1 HTS)
O=C(Nc1ccnn1C1CCN(Cc2c[nH]c3ccccc23)CC1)c1ccccc1	MEKK2 WT-MEK5 135
N#CC1=C(N)OC2=C(CCc3ccccc32)C1c1ccccc1Cl (configuration not stated)	MEKK3 PB1 HTS 144
O=C1S/C(=C\C=C\c2ccco2)C(=O)N1c1ccc(O)cc1	none
O=C(/C=C/c1ccccc1[N+](=O)[O-])c1ccccc1Br	Beta2AR agonist 57
O=C(C#Cc1ccccc1)c1cccc([N+](=O)[O-])c1	Beta2AR agonist 67
CCC1(c2ccc(F)cc2)NC(=O)N(CC(=O)c2cc(C)n(C3CC3)c2C)C1=O (configuration not stated)	none (no result: MEKK2 WT-MEK5, MEKK3 PB1 HTS, MEKK2mut PB1 HTS)
CN(C)CCCNS(=O)(=O)c1ccc(N2CCC(c3ccc(Cl)cc3)=N2)cc1	MEKK2 WT-MEK5 162 (no result: Beta2AR agonist)
C/C(=N/NC(=O)c1cccs1)c1c(C)[nH]n(-c2nc3ccccc3s2)c1=O	MEKK3 PB1 HTS 139
COc1cc(OC)cc(C(=O)Nc2nc(-c3ccccc3)c(-c3ccccc3)o2)c1	MEKK3 PB1 HTS 154
